This is one part of a sample in which hits are shown more often than they occur.
LASV entry inh – Lassa virus entry inhibition; Lassa virus pseudotype entry inhibition, cell reporter; Potency, µM (highest dose often 37.9 µM), without a hit: at the highest dose activity change, negative = inhibition, most hits filed as inhibitors; actives 1.2% (n = 300,000); calls by dose curve; tested in HEK293 cells; further: potency means the concentration at half of the fitted maximal effect; on the % scale 0 is the no-effect control and ±100 the full control effect; nearly all actives have a fitted effect of over 50% in size
Cycloheximide cs – counter-screen hit for Shiga toxin inhibitors, cycloheximide | cell reporter, cycloheximide protein synthesis inhibition counterscreen | actives 12% (n = 300,000) | max response, %; in the data active means max response mostly above about 13%, no sharp cut-off; inactive means mostly below about 14%; further: read at 38.3 µM for the half of the compounds with a filed dose; 0% is about no effect
Shiga toxin inh – inhibitors of Shiga toxin in Vero cells | AID 2315 | inhibition, % at 38.7 µM | Vero cells, Shiga toxin protein synthesis inhibition reporter | actives 9.2% (n = 290,000); in the data active means inhibition mostly above about 28%, no sharp cut-off; inactive means mostly below about 43%; further: 0% is about no effect
Vaccinia Venus – inhibitors of vaccinia virus (Venus reporter); AID 720580; Potency, µM (doses to about 36.5 µM), for inactives: at the top dose activity change, negative = inhibition, hits mostly inhibitors; Vaccinia virus Venus reporter expression, fluorescence; actives 0.46% (n = 330,000); calls by dose curve; tested in A549 cells; further: potency means the concentration at half of the fitted maximal effect; on the % scale 0 is the no-effect control and ±100 the full control effect; nearly all actives have a fitted effect of over 30% in size
Vaccinia mCherry – inhibitors of vaccinia virus infection (mCherry reporter signal); Vaccinia virus mCherry reporter infection, fluorescence; Potency, µM (doses to about 36.5 µM), without a hit: at the highest dose activity change, negative = inhibition, usual class: inhibitors; actives 0.63% (n = 310,000); AID 720579; calls by dose curve; tested in A549 cells; further: potency means the concentration at half of the fitted maximal effect; on the % scale 0 is the no-effect control and ±100 the full control effect; nearly all actives have a fitted effect of over 35% in size
Marburg entry inh – blocks Marburg virus binding to or entry into cells. Marburg virus pseudotyped entry inhibition, cell reporter. Potency, µM (series often up to 37.8 µM), for inactives: at the top dose activity change, negative = inhibition, usual class: inhibitors. actives 1.8% (n = 300,000). AID 540276; calls by dose curve; tested in HEK293 cells; further: potency means the concentration at half of the fitted maximal effect; on the % scale 0 is the no-effect control and ±100 the full control effect
An asterisk follows results filed as active; i = inactive; ? = inconclusive; . = no result shown; [ ] = remark or other dose.

SMILES | LASV entry inh | Cycloheximide cs | Shiga toxin inh | Vaccinia Venus | Vaccinia mCherry | Marburg entry inh
CC(=NCCc1ccccc1)c1c(O)n(C)c(=O)n(C)c1=O | 8%[46.1 µM] | -1 | 9 | -13% | i | -8%[46.1 µM]
O=C(NCc1ccco1)Nc1ccccc1Cl | 23% | 18* | 74* | -13% | -16% | 27%
C[C@H](O)C(N)C(=O)O (stereo partly specified) | . | -4 | -9 | . | . | .
COc1cc(/C=C/c2ccc3cccc([N+](=O)[O-])c3n2)ccc1OCC(=O)O | . | -6 | -7 | . | . | .
Cc1ccc(-c2noc(-c3ccccc3C(=O)NCc3ccco3)n2)cc1 | -6%[46.1 µM] | 33* | 63* | -18% | i | ?
CCC(=O)N1CCc2cc(CNC(=O)Nc3ccc(OC)cc3OC)ccc21 | 21%[46.1 µM] | . | . | 0% | -1% | .
COC1=C(N)C(=O)c2nc(-c3nc(C(=O)O)c(C)c(-c4ccc(OC)c(OC)c4O)c3N)ccc2C1=O | 0.082µM* | -4 | -13 | 0.63µM* | 0.71µM* | 0.058µM*
CC(=O)Nc1ccc(C(=O)OCc2ccccc2Cl)cc1 | . | 42* | 64* | -12% | -9% | .
CCCCc1ccc(NC(=O)CSc2nnc(C)c(=O)n2N)cc1 | . | 2 | -3 | . | . | .
COc1cc2c(cc1OC)C(COc1ccc3c(C)cc(=O)oc3c1)N(C(=O)Cc1ccc(F)cc1)CC2 (stereo unspecified) | 3%[46.1 µM] | . | . | 0% | 7% | 8%[46.1 µM]
CCN(CC)S(=O)(=O)c1ccc(NC(=O)c2ccc(Cl)nc2)cc1 | 8% | -2 | -5 | -15% | -14% | 0%[46.1 µM]
COC(=O)/C(=C\c1cc(OC)c(OC)c(OC)c1)c1nc2ccccc2[nH]1 | ? | 22* | 37 | -11% | -20% | -16%[46.1 µM]
O=C(Oc1ccc(C(=S)N2CCCCC2)cc1)c1ccccc1 | 10% | -2 | 15 | -9% | -5% | ?
CSCCC(NS(=O)(=O)c1ccc2c(c1)oc(=O)n2C)C(=O)N1CCN(c2cc(C)ccc2C)CC1 (stereo unspecified) | 1%[46.1 µM] | . | . | -12% | -24% | .
Cc1cccc(N/C=C/C(=O)c2ccc(Cl)cc2)c1 | . | 35* | 88* | . | . | .
O=C(N/N=C/c1ccc(-c2ccc(Br)cc2)o1)c1ccc2c(c1)OCO2 | ? | 14 | 27 | -28% | -19% | -18%[46.1 µM]
CCc1ccc(NC(=O)c2ccc3c(c2)C(=O)N(CCOC)C3Nc2ccc(CC)cc2)cc1 (stereo unspecified) | 26% | 23* | 67* | ? | -13% | -1%
O=C(COc1ccc(F)cc1Br)NCc1ccccn1 | 11% | 48* | 61* | . | . | 3%
COc1ccc(NC(=O)c2cc(-c3ccccc3)on2)cc1 | . | 19* | . | . | . | .
CCCN1C(=O)c2ccc(C(=O)Nc3nccs3)cc2C1=O | 6% | 11* | 65* | . | . | 3%
NS(=O)(=O)c1nn2cc(-c3ccccc3)nc2s1 | . | 19* | 59* | . | . | .
Cc1ccccc1OCC(O)CN1C(=O)c2ccccc2C1=O (stereo unspecified) | . | 37* | 39* | . | . | .
CCCCCCCCCCCCCCCC(=O)NC[C@@H](COP(=O)([O-])OCC[N+](C)(C)C)OCC | . | . | . | . | . | 6.5µM*
c1ccc2c(c1)CCC[C@H]2Nc1nc2ccccc2[nH]1 | ? | . | . | . | . | -8%
Cc1cccc(NC(=O)CCc2c(C)nn(-c3ccc(N4CCCCC4)nn3)c2C)c1 | . | 41* | 72* | . | . | .
SMILES | LASV entry inh | Cycloheximide cs | Shiga toxin inh | Vaccinia Venus | Vaccinia mCherry | Marburg entry inh
Cc1c(NC(=O)c2cc3ccccc3oc2=O)c(=O)n(-c2ccccc2)n1C | 23% | 42* | 86* | -8% | i | 25%
O=C1C=C(O)C[C@H](c2cccs2)C1 | . | . | . | . | . | 21%
CCN(CC)c1ccc(/C=N/n2c(-c3ccccc3Br)n[nH]c2=S)cc1 | ? | -2 | -11 | -15% | -26% | ?
Cc1ccc(C)c(Cn2c(=O)n(-c3ccccc3)c(=O)c3c4c(sc32)CCCC4)c1 | ? | . | . | -20% | -16% | -2%[46.1 µM]
Cc1noc(NC(=O)c2ccc(Cl)cc2)c1Cl | -1% | 44* | 66* | -17% | -22% | -30%[14.2 µM]
Cc1ccc(Nc2nc(CSc3nnc(-c4ccncc4)n3C)cs2)cc1 | ? | 25* | 54* | -19% | i | ?
O=C(Nc1cccnc1)C1OCCc2ccccc21 (stereo unspecified) | -3% | -2 | -1 | -5% | -21% | -28%
CS(=O)(=O)NN1C(=O)c2ccccc2NC1c1cccc(O)c1 (stereo unspecified) | 8% | -4 | -4 | -2% | -10% | 0%[46.1 µM]
C=CCC[C@H](Cc1ccc(F)cc1)C(=O)OC[C@@H](NC(=O)[C@H](CC=C)CC(=O)NCCO)c1ccccc1 | . | . | . | -23% | i | .
CC(=O)C1CCC2C3CCC4CC(=O)CCC4(C)C3C(C)(O)CC12C (stereo unspecified) | ? | . | . | -19% | i | -5%[46.1 µM]
CCOc1ccc(NC(=O)NNC(=O)c2cccnc2)cc1 | 30%[46.1 µM] | 4 | -18 | -18% | i | -3%[46.1 µM]
Cc1cc(CNC(=O)c2cccc(OC3CCN(S(=O)(=O)N(C)C)CC3)c2)on1 | 10%[46.1 µM] | 64* | 128* | -12% | 0% | 12%[46.1 µM]
N/C(=N\OC(=O)c1ccc2c(c1)OCO2)c1ccncc1 | . | 35* | 44 | . | . | .
C/C(=N\NC(N)=O)c1ccccc1Cl | ? | -2 | 2 | -8% | i | ?
CCCn1c(N)c(C(=O)CSc2nc3ccccc3s2)c(=O)[nH]c1=O | ? | 15 | 61* | -15% | 11µM* | ?
COc1cccc(NC(=O)Nc2cnccn2)c1 | -8% | 20* | 62 | 1% | ? | 23%[46.1 µM]
CCc1ccc(CN2C(=O)c3ccccc3C2C(=O)NCCc2ccc(OC)c(OC)c2)cc1 (stereo unspecified) | -9%[46.1 µM] | . | . | -11% | -13% | .
Cc1c(-c2ccc(Cl)cc2)c(=O)oc2c(CN3CCN(C)CC3)c(O)ccc12 | 21%[46.1 µM] | . | . | -22% | -16% | .
COc1ccc(NC(=O)c2nc(SC)ncc2Cl)cc1 | . | -1 | -20 | 0% | i | .
CC1=C(C(=O)Nc2ccccc2C)C(c2ccccn2)n2nc(SCc3ccccc3F)nc2N1 (stereo unspecified) | -1%[46.1 µM] | . | . | ? | -9% | 21%[46.1 µM]
COC(=O)[C@]12CCCCC=C1N(Cc1ccc(Cl)cc1Cl)C(=O)[C@H](CC(=O)NCC1CCCCC1)C2 | . | . | . | 3% | i | .
COC(=O)c1cc(CNC(=O)c2cccc(C)c2)cc(NC(=O)c2ccncc2)c1 | . | . | . | 2% | -8% | .
CCOC(=O)Cn1cc(C(=O)c2ccccc2F)c2ccccc21 | 1% | 17* | 45 | . | . | 6%
O=C(c1ccccc1)c1cnc[nH]1 | -2% | 13* | 20 | -8% | -13% | 2%[46.1 µM]
CCOC(=O)n1c(O)c(N=NC(N)=S)c2cc(C)ccc21 | . | -3 | -10 | -4%[7.34 µM] | i[7.34 µM] | .
CCC1CCCCN1C(=O)CSc1nc(-c2ccc(OC)cc2)cc(C(F)(F)F)n1 (stereo unspecified) | 3%[46.1 µM] | . | . | -5% | -11% | -18%[46.1 µM]
O=C(COc1ccc(Cl)cc1Cl)c1ccc[nH]1 | . | 31* | 57* | . | . | .

Screening data deposited in PubChem by National Center for Advancing Translational Sciences (NCATS).
